# Inconclusive results are not listed. Calls of active or inactive are those of the source.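 How the source made its calls, unless noted: active means differentiation response of at least 50%, scaled between solvent and reference control, from cells with both markers; inactive means the rest.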
# Key:
# [1] = yeast TOR pathway RPL19A-GFP modulators, primary screen, cell-based, S. cerevisiae, multiplex flow cytometry (AID 1862; in the data active means percent of DMSO control GFP below about 86%;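 further: lower values mimic rapamycin by blocking the RPL19A rise seen in DMSO cells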); conditions: S. cerevisiae RPL19A-GFP strain, flow cytometry fluorescence, 3 h; at 10 µM; stronger effect = lower value
# [2] = modulators of MEP2-GFP levels in yeast, primary screen, S. cerevisiae, multiplex flow cytometry (AID 1867;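 active means GFP response, as percent of the DMSO control, above the screen-wide mean plus 3 SD, about 139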;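 further: median GFP channel fluorescence of barcode-gated MEP2-GFP cells measured by flow cytometry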); conditions: S. cerevisiae MEP2-GFP strain, 3 h, at 10 µM, stronger effect = higher value, 100% means same as DMSO wells
# [3] = modulators of CIT2-GFP expression in yeast, primary screen, S. cerevisiae, GFP fusion, multiplex flow cytometry (AID 1870;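 active means percent response above a set limit, the screen-wide mean plus 3 SD, cut at about 130% in these data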;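 further: barcoded CIT2-GFP strain pooled with four other GFP strains with rapamycin as positive control; median GFP fluorescence per well over plate mean of DMSO wells so 100% = DMSO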); conditions: 3 h, at 10 µM, stronger effect = higher value
# [4] = modulators of LAP4-GFP expression in yeast, primary screen, S. cerevisiae, multiplex flow cytometry (AID 1873;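 active means GFP signal, as percent of the solvent control, above the screen mean plus 3 SD, about 149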); conditions: 3 h, at 10 µM, stronger effect = higher value
# [5] = modulators of AGP1-GFP expression in yeast TOR pathway, primary screen, cell-based, multiplex flow cytometry, S. cerevisiae (AID 1887;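 active means GFP signal above the screen-wide mean plus 3 SD, that is over about 124.5% of the solvent control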;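 further: AGP1-GFP fusion strain of S. cerevisiae within a five-strain barcoded multiplex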); conditions: 3 h, at 10 µM, stronger effect = higher value
# [6] = inhibitors of CD8+ T cell-vesicle binding, pilot screen, LFA-1/ICAM-1 modulator project, MLPCN validation set, flow cytometry (AID 2523;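 active means response below a set limit, under 55% cells CD8-positive and vesicle-bound, and CD8 cells' 90th-percentile brightness under 279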;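 on vesicle binding response: mean PE anti-B7-1 fluorescence of CD8+ cells relative to row control; 100% = QL9-loaded vesicles with DMSO vehicle in the same plate row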); conditions: 2C mouse CD8+ T cells, at 7 µM, stronger effect = lower value; double positive events: measured here: CD8+/vesicle+ event percentage
# [7] = molecular target: Integrin beta-1 (Homo sapiens) + Integrin alpha-4 (Homo sapiens) (UniProt P13612+P05556); experiment: inhibition of HUTS-21 binding to VLA-4, pilot screen, VLA-4 allosteric modulator project, U937 cells, HUTS-21 mAb, flow cytometry, validation set (AID 2674;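 active means inhibition above 50%, about 3 SD of the validation set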;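 further: antibody binding induced by the VLA-4 ligand LDV present at three times its Kd; 0% = LDV ligand with antibody and no compound and 100% = antibody without LDV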); conditions: HUTS-21 LIBS mAb binding, at 6.7 µM, stronger effect = higher value, binding induced by LDV ligand
# Chain of Integrin beta-1 (Homo sapiens) + Integrin alpha-4 (Homo sapiens) (P05556 whole entry, looked up): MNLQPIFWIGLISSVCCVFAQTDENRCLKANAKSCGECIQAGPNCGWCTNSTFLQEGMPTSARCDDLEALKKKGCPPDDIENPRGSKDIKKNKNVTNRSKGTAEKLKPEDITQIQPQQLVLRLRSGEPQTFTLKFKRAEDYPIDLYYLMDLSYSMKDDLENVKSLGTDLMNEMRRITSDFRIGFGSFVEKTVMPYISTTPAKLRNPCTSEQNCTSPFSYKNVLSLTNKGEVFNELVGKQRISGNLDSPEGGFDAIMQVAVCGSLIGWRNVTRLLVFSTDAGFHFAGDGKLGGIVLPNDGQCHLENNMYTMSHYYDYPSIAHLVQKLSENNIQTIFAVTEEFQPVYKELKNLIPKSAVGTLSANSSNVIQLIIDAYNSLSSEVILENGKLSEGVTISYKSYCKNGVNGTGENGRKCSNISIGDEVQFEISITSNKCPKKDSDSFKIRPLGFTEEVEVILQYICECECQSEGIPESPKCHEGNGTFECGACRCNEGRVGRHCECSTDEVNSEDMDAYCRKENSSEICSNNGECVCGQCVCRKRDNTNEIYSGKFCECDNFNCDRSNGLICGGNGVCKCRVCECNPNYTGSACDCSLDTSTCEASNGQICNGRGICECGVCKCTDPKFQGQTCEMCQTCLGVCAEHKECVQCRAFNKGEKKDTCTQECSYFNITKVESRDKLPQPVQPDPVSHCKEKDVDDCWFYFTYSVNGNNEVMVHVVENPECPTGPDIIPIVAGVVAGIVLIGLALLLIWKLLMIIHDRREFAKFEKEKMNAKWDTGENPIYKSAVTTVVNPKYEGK
# Chain of Integrin beta-1 (Homo sapiens) + Integrin alpha-4 (Homo sapiens) (P13612 whole entry, looked up): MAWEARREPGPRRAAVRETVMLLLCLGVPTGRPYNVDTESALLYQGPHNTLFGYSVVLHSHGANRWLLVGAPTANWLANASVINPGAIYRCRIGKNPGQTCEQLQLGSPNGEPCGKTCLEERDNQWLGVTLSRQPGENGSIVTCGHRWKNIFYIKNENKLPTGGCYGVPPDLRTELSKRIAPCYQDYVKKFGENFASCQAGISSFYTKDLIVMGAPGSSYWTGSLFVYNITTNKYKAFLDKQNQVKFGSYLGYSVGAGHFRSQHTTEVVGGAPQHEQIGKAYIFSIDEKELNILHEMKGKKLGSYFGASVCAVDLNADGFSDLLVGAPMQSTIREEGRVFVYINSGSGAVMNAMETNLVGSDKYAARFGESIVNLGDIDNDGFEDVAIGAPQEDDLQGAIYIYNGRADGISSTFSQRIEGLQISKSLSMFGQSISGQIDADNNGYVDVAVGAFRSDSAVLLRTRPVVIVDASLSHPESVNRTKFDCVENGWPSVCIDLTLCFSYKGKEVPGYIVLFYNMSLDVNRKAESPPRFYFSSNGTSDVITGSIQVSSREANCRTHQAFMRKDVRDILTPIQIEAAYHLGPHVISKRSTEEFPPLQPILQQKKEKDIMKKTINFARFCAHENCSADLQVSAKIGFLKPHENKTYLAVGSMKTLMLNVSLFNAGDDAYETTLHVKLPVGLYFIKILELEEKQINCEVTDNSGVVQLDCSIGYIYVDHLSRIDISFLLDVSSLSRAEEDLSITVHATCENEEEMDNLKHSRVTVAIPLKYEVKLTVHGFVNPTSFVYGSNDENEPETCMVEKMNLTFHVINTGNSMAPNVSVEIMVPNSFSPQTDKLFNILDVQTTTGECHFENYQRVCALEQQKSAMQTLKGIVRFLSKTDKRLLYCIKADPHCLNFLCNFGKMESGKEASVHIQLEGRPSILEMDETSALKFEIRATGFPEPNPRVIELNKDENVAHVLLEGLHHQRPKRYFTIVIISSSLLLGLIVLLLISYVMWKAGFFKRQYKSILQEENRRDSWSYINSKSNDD
# [8] = superoxide lowering in aged yeast cells, pilot screen, validation compound set (AID 2706;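 active means superoxide response below 65% of plate, a cut near 3 SD across the whole screen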;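 further: yeast exposed to compound for one week at 30 degrees C before staining; 100% = mean of all compound wells on the same plate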); conditions: S. cerevisiae aging, superoxide DHE fluorescence; at 10 µM, stronger effect = lower value
# [9] = molecular target: Beta-adrenergic receptor kinase 1 (Homo sapiens) (UniProt P25098); experiment: GRK2 binders displacing RNA aptamer, biochemical, validation, human GRK2, bead flow cytometry (AID 488806;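 active means aptamer binding inhibition above 30%, about 3 SD of noise from non-fluorescent compounds; inactive means inhibition at or below 30%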); conditions: bead-bound GRK2, FAM-aptamer displacement, at 10 µM, stronger effect = higher value
# Chain of Beta-adrenergic receptor kinase 1 (Homo sapiens) (P25098 whole entry, looked up): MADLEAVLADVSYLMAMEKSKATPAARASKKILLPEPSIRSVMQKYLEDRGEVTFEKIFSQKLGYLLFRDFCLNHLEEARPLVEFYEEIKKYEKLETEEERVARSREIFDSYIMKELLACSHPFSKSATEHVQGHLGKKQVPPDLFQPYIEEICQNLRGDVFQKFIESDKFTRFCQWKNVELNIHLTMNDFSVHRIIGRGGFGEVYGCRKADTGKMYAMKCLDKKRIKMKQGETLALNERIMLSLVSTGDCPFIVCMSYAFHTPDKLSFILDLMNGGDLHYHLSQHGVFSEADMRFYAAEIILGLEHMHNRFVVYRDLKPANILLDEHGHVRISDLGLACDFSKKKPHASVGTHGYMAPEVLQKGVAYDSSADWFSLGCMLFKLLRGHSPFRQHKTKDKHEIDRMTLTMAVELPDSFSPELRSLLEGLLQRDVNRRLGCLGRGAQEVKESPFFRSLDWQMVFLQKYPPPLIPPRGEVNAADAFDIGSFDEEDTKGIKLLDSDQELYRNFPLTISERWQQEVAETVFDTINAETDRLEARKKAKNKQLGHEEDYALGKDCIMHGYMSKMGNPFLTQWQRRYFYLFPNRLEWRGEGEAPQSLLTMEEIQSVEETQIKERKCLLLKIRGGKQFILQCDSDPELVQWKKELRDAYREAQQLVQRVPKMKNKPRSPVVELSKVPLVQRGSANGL
# [10] = molecular target: Beta-2 adrenergic receptor (Homo sapiens) (UniProt P07550); experiment: beta2AR agonists driving receptor internalization, pilot screen, cell-based, FAP fluorogen, flow cytometry, validation set (AID 504459;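 active means percent response above 42, roughly 3 SD of non-fluorescent test compounds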;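 further: agonist-driven loss of surface beta2AR via internalization measured by FAP dye flow cytometry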); conditions: Am2.2-beta2AR cells, FAP surface receptor flow cytometry; at 10 µM; stronger effect = higher value
# Chain of Beta-2 adrenergic receptor (Homo sapiens) (P07550 whole entry, looked up): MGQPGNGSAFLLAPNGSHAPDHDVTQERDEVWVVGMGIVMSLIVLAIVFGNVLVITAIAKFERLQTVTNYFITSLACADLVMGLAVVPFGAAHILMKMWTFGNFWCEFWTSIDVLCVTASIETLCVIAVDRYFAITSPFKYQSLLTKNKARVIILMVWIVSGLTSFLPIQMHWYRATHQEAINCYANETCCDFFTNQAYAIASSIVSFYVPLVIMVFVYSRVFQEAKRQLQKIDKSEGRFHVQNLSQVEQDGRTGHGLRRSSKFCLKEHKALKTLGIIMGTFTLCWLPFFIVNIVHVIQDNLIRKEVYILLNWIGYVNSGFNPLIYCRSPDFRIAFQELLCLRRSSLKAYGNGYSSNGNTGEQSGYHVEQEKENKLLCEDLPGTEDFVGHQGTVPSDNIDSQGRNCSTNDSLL
# [11] = molecular target: AP-2 complex subunit beta (Homo sapiens) (UniProt P63010); experiment: inhibitors of arrestin peptide binding to AP2, pilot screen, biochemical, validation set, GST-AP2 beads, flow cytometry (AID 504541;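 active means inhibition above 54%, about 3 SD of non-fluorescent compounds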;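 further: AP2 carries R879A mutation and is captured from E. coli lysate; bead-bound FITC arrestin peptide fluorescence measuring arrestin peptide binding to AP2; 0% = DMSO wells and 100% = excess unlabeled arrestin peptide control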); conditions: FITC arrestin peptide, at 10 µM, stronger effect = higher value, AP2 beta2 appendage fragment, R879A mutant
# Chain of AP-2 complex subunit beta (Homo sapiens) (P63010 whole entry, looked up, the tested form may be a part, one chain of several): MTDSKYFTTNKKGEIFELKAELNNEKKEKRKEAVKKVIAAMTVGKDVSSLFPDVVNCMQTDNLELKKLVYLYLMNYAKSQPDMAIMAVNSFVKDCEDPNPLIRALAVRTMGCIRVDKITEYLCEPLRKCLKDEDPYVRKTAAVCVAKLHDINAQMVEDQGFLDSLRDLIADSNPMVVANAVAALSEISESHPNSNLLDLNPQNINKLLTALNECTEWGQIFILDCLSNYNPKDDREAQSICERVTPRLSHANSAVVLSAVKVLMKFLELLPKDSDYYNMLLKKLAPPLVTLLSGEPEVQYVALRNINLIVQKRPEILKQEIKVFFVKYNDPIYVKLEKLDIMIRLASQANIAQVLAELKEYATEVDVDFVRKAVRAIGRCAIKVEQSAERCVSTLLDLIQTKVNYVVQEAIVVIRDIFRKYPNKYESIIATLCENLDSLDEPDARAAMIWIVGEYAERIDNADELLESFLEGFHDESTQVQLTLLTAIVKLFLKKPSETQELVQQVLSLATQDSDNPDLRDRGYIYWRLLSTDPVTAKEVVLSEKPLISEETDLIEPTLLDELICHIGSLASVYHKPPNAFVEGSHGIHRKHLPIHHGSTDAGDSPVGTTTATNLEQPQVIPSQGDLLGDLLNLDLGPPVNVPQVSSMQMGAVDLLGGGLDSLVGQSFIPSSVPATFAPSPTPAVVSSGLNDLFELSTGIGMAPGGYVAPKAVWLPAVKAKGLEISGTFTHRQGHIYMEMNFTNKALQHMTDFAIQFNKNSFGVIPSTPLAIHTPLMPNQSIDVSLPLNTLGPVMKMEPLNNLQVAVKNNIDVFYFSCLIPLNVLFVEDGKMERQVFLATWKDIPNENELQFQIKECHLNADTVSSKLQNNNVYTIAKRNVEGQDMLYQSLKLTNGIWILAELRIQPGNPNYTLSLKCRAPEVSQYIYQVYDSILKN
# [12] = yeast V-ATPase proton transport modulators, S. cerevisiae, pHLuorin, HTS validation (AID 504600; in the data active means response above about 15%;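 further: plate controls were DMSO for no effect and reference compound for full effect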); conditions: S. cerevisiae pHLuorin cytosolic pH, at 10 µM, stronger effect = higher value
# [13] = system: anti-desmoglein-3 scFv antibody binding to human DSG3; experiment: inhibitors of anti-DSG3 scFv binding to DSG3, pilot screen, biochemical, validation compound set, bead-based, flow cytometry (AID 588368;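 active means binding below the plate cutoff, the plate median minus 3 SD, with a reading above zero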;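 further: signal is the median channel fluorescence of bead-bound GFP antibody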); conditions: Protein G beads, DSG3-Fc, scFv-GFP binding, at 10 µM, stronger effect = lower value
# [14] = inhibitors of fungal efflux pumps CDR1, CDR2, MDR1, pilot screen, validation compound set, multiplex, phenotypic (AID 588506;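 active means efflux inhibition above 0.42, the validation set average plus 4 SD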;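 further: Nile Red retained in cells so higher fluorescence means more efflux inhibition; 0 = negative control wells and 1 = enniatin B 25 µM full block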); conditions: S. cerevisiae pump-expressing triplex, Nile Red efflux flow cytometry; at 10 µM; stronger effect = higher value; the pumps come from Candida albicans
# [15] = molecular target: ATP-binding cassette sub-family B member 6 (Homo sapiens) (UniProt Q9NP58); experiment: ABCB6 transporter inhibitors, pilot screen, K562-ABCB6 cells, flow cytometry, validation set (AID 588550;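 active means inhibition above the screen-wide mean plus 3 SD, about 51%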;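 further: 0% = DMSO wells and 100% = benzethonium chloride 70 µM positive control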); conditions: K562-ABCB6 porphyrin accumulation, 1 h, at 10 µM, stronger effect = higher value
# Chain of ATP-binding cassette sub-family B member 6 (Homo sapiens) (Q9NP58 whole entry, looked up): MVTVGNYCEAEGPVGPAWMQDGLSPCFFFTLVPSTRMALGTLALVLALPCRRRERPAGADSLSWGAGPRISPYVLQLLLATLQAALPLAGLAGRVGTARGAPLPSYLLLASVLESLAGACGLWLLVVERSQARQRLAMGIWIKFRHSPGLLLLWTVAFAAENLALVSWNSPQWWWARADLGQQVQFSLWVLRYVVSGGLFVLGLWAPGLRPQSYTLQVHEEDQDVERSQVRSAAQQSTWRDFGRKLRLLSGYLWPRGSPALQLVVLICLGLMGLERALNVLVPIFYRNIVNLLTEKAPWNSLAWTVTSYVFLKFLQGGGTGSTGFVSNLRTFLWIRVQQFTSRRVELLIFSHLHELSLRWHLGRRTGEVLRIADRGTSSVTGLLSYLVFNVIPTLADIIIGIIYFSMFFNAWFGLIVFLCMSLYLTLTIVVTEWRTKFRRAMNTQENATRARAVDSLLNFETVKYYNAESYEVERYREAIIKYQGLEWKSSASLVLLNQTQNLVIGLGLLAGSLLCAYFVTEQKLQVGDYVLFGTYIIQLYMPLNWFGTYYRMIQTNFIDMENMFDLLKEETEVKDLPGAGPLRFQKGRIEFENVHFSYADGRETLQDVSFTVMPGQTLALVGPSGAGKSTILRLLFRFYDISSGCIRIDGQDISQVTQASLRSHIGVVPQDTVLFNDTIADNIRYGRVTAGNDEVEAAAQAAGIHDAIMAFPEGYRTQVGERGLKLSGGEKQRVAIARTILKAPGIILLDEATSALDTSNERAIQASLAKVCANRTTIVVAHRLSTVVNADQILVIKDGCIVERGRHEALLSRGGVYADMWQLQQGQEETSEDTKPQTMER
# [16] = promoters of myeloid differentiation in arrested cells, primary screen, cell-based, GFP/MAC1 double positive, flow cytometry, validation set (AID 588685); conditions: ER-HoxA9 marrow cells, stronger effect = higher value, normalized: vehicle 0, fulvestrant 100;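 further: compound exposure lasts four days before antibody staining and flow analysis; 0% = DMSO wells and 100% = 5 µM fulvestrant positive control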
Compound,percent of DMSO control GFP [1],GFP response vs DMSO [2],percent response of DMSO control [3],GFP response vs DMSO [4],"GFP response, % of DMSO [5]",double positive events [6] [%],inhibition [7],superoxide response (% of plate) [8],aptamer binding inhibition [9],response [10],inhibition [11],response [12],binding (% of control) [13],efflux inhibition (fraction of control) [14],inhibition [15],differentiation response [16],vesicle binding response [6]
COc1ccc(Cc2nc(-c3ccc(Br)cc3)no2)cc1,100% (inactive),103% (inactive),101% (inactive),95.3% (inactive),102% (inactive),40,-12.9% (inactive),117% (inactive),-1% (inactive),-5.31% (inactive),58.9% (active),-2.85% (inactive),99.3% (inactive),0.14 (inactive),-4% (inactive),48.1% (inactive),–
Cc1ccc2[nH]c3c(c2c1)CN(C(=O)CN1CCSCC1)CC3,100% (inactive),93% (inactive),101% (inactive),102% (inactive),101% (inactive),60.8,-51.3% (inactive),–,0% (inactive),-263% (inactive),-3.3% (inactive),0.82% (inactive),439% (inactive),-0.04 (inactive),–,28.6% (inactive),66.8% (inactive)
COc1cccc(N2CC(O)=C(c3nc4ccccc4c(=O)[nH]3)C2=N)c1,97.9% (inactive),130% (inactive),116% (inactive),75.9% (inactive),–,58.4,11.3% (inactive),106% (inactive),5% (inactive),20.8% (inactive),2.43% (inactive),8.28% (inactive),103% (inactive),-0.2 (inactive),14% (inactive),2.46% (inactive),140% (inactive)
Clc1ccc(Cn2c(CN3CCCC3)nc3ccccc32)cc1,100% (inactive),104% (inactive),107% (inactive),100% (inactive),102% (inactive),56.4,–,105% (inactive),-1% (inactive),–,1.97% (inactive),-2.91% (inactive),102% (inactive),-0.43 (inactive),4% (inactive),-22.8% (inactive),98% (inactive)
N=C(N)c1ccc(OCCCCCOc2ccc(C(=N)N)cc2)cc1,107% (inactive),105% (inactive),96.5% (inactive),110% (inactive),99.6% (inactive),53.8,-7.79% (inactive),98% (inactive),-23% (inactive),20.7% (inactive),-15.3% (inactive),-1.89% (inactive),112% (inactive),0.285 (inactive),9% (inactive),8.59% (inactive),–
Cc1cccc(N(C)C(=S)Oc2ccc3ccccc3c2)c1,94.4% (inactive),114% (inactive),95.2% (inactive),78.7% (inactive),97.5% (inactive),86.4,-8.09% (inactive),87.4% (inactive),0% (inactive),11.2% (inactive),-3.34% (inactive),4.82% (inactive),106% (inactive),-0.38 (inactive),8% (inactive),-1.64% (inactive),–
Cc1cc(C(C)(C)C)cc(C)c1CC1=NCCN1,93.7% (inactive),133% (inactive),96.6% (inactive),77.6% (inactive),–,62.8,18.1% (inactive),104% (inactive),1% (inactive),-5.36% (inactive),5.97% (inactive),-7.49% (inactive),98.5% (inactive),0.12 (inactive),10% (inactive),2.46% (inactive),214% (inactive)
CCOC(=O)[C@H](CCc1ccccc1)N[C@@H](C)C(=O)N1CCC[C@H]1C(=O)O,102% (inactive),98.3% (inactive),93.1% (inactive),98.6% (inactive),96.4% (inactive),64.3,-5.64% (inactive),–,13% (inactive),-2.62% (inactive),61% (active),-5.12% (inactive),95.3% (inactive),0.46 (active),3% (inactive),25.7% (inactive),171% (inactive)
O=c1n(CCCN2CCN(c3cccc(Cl)c3)CC2)nc2ccccn12,91.5% (inactive),112% (inactive),106% (inactive),75.9% (inactive),92.4% (inactive),69.6,1.61% (inactive),102% (inactive),2% (inactive),2.3% (inactive),-2.13% (inactive),1.41% (inactive),102% (inactive),-0.2 (inactive),11% (inactive),5.73% (inactive),–
COc1ccc(-c2onc(C)c2-c2ccc(C(=O)OC(C)C)o2)c(O)c1,102% (inactive),109% (inactive),93.4% (inactive),102% (inactive),90.1% (inactive),71.4,2.93% (inactive),95.6% (inactive),-3% (inactive),58.6% (active),-6.7% (inactive),-0.7% (inactive),105% (inactive),-0.02 (inactive),5% (inactive),13% (inactive),–

# — PubChem BioAssay
